# Source: the antibiotic and cytotoxicity screens of Wong et al. (2023)
# The whole screen tested about 39,000 compounds, of which about 3,300 (8.5%) were called active. For the sample, actives were picked, then their nearest neighbours and some compounds at random.
# Tested on: HepG2
# Assay: cytotoxicity call (relative viability < 0.9)
# Details: 10 µM
row,SMILES,cytotoxicity call
1,C[C@H]1CN([C@@H](C)CO)C(=O)c2cc(NS(=O)(=O)c3ccccc3)ccc2O[C@@H]1CN(C)CC1CC1,inactive
2,C[C@H](CO)N1C[C@H](C)[C@@H](CN(C)S(=O)(=O)c2ccccc2)Oc2ccc(NS(=O)(=O)c3cn(C)cn3)cc2C1=O,inactive
3,C[C@H]1CN([C@@H](C)CO)C(=O)c2cc(NC(=O)CCCN(C)C)ccc2O[C@@H]1CN(C)S(=O)(=O)c1cn(C)cn1,inactive
4,O=C(N[C@@H]1CC[C@@H](CCn2cc(C3(O)CCCC3)nn2)O[C@H]1CO)C1CCOCC1,inactive
5,COc1ccc(S(=O)(=O)N[C@@H]2C=C[C@H](CC(=O)NCCc3ccncc3)O[C@H]2CO)cc1,inactive
6,CC1=CC(=O)c2ccccc2C1=O,active
7,C[C@H](CO)N1C[C@H](C)[C@H](CN(C)S(C)(=O)=O)Oc2ccc(NS(=O)(=O)c3ccc(Cl)cc3)cc2C1=O,inactive
8,COc1ccc(NC(=O)N(C)C[C@H]2Oc3ncc(C#CCN(C)C)cc3C(=O)N([C@H](C)CO)C[C@H]2C)cc1,inactive
9,Cc1ccc(S(=O)(=O)N2C[C@@H](O)COC[C@H]3O[C@H](CC(=O)NCc4ccc5c(c4)OCO5)CC[C@@H]32)cc1,inactive
10,COc1ccc(N(C(=O)CSc2ncccn2)[C@@H](C(=O)NCCc2ccccc2)c2cccs2)cc1Cl,inactive
11,O=C(C=Cc1ccc(O)cc1)c1ccc(O)cc1O,inactive
12,C[C@H]1CN([C@@H](C)CO)C(=O)c2cccc(NC(=O)C3CCCCC3)c2O[C@@H]1CN(C)S(=O)(=O)c1cn(C)cn1,inactive
13,CCN(CC)CCNC(=O)c1c(C)[nH]c(/C=C2/C(=O)Nc3ccc(-c4csc(-c5ccccc5)n4)cc32)c1C,active
14,CC(C)(C)S(=O)N1Cc2cc(C(=O)Nc3ccc(-c4ccccc4)cc3)nc(-c3cccc(C#CCC4CCCC4)c3)c2[C@@H]1CCO (some centres not stated),inactive
15,CCNC(=O)[C@@H]1[C@@H](CO)[C@@H]2Cn3c(ccc(C4=CCCC4)c3=O)[C@H]1N2S(=O)(=O)c1cn(C)cn1,inactive
16,Cc1ccc(S(=O)(=O)Nc2ccc3c(c2)C(=O)N([C@H](C)CO)C[C@H](C)[C@H](CN(C)Cc2ccc(C(F)(F)F)cc2)OCCCC[C@H](C)O3)cc1,inactive
17,COc1ccc(S(=O)(=O)N(C)C[C@@H]2Oc3c(NC(=O)Nc4cccc5ccccc45)cccc3C(=O)N(C(C)C)C[C@H]2C)cc1,inactive
18,CN(C)CC#Cc1ccc([C@H]2[C@@H](CO)N3CCCCN(C(=O)CN(C)C)C[C@H]23)cc1,inactive
19,CC(C)NC(=O)Nc1cccc2c1O[C@H](CN(C)Cc1ccc3c(c1)OCO3)[C@H](C)CN([C@@H](C)CO)C2=O,inactive
20,C[C@@H]1CN([C@@H](C)CO)C(=O)c2cc(NC(=O)CCCCCC(=O)Nc3ccccc3N)ccc2O[C@H]1CN(C)Cc1ccc(C(F)(F)F)cc1,inactive
21,C[C@@H]1CN([C@@H](C)CO)C(=O)c2cc(NS(=O)(=O)c3ccccc3)ccc2O[C@@H](C)CCCCO[C@H]1CN(C)C(=O)Nc1ccc(C(F)(F)F)cc1,inactive
22,COc1ccc(CN2CCN(C(c3ccc(F)cc3)c3ccc(F)cc3)CC2)c(OC)c1OC.Cl,active
